In the library only some 27% were active in any assay of this set; here they are far more common.
sEH inhibitor – soluble epoxide hydrolase (human) inhibition; recombinant human sEH enzymatic activity assay; inhibition, % at 2 µM; actives 0.34% (n = 91,000); AID 707; in the data active = inhibition above about 80%
CYP2C9 inhib – human CYP2C9 inhibition; P11712; CYP2C9 Supersomes, luciferin-H conversion, luminescence; inhibition, % at 5 µM; actives 20% (n = 96,000);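 active = blocking of liver enzyme CYP2C9 beyond about 50% at 5 µM, limit read from the data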
Target sequence (P11712 whole entry, looked up): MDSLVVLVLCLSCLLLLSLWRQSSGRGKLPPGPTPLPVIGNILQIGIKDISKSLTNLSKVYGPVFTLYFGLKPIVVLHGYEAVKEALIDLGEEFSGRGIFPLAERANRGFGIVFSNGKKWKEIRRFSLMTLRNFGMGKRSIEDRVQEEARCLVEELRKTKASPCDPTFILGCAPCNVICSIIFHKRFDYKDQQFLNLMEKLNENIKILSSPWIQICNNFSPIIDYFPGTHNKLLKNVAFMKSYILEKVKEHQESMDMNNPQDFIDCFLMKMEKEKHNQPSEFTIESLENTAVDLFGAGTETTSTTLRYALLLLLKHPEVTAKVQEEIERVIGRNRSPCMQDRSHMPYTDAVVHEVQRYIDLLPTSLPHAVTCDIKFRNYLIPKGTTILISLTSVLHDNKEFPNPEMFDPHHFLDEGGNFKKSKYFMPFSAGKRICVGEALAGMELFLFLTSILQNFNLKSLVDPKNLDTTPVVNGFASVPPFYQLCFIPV
CYP2C9 activ – increases human cytochrome P450 2C9 activity | activation factor at 5 µM | AID 1024 | recombinant CYP2C9, luciferin-H conversion, luminescence; active compounds read high; factor 1 = untreated enzyme, 0 = blocked | actives 1.4% (n = 96,000) | P11712;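 active = activation factor of 2 or more for CYP2C9 at a 5 µM dose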;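 note: 0 = sulfaphenazole-blocked wells and 1 = vehicle-only wells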
CYP2C19 act – activators of human cytochrome P450 2C19 | P33261 | recombinant CYP2C19, luciferin-H EGE luminescence; active compounds read high; 0 = fully inhibited enzyme, 1 = untreated enzyme | activation factor at 5 µM | 96,000 tested, under 10 active | AID 1025;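 active = activation factor of at least 2 at 5 µM in the primary screen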;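 note: 0 = wells with 2.5 mM tranylcypromine and 1 = vehicle-only wells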
sEH act – activators of human soluble epoxide hydrolase | P34913 | purified human sEH enzymatic activity, activator screen | activation, % at 2 µM | actives 0.04% (n = 91,000); in the data active = activation above about 37%
CYP2C19 inhib – inhibitors of human CYP2C19; P33261; CYP2C19 Supersomes, luciferin-H EGE luminescence, 30 min; actives 21% (n = 96,000); AID 778; inhibition, % at 5 µM;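 active = CYP2C19 inhibition above a set limit at 5 µM in the primary screen, cut at about 50% in these data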;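 note: plate controls were negative control wells for no effect and 2.5 mM tranylcypromine positive control for full effect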
Active calls of the source: *; . = not tested or not shown.

SMILES	sEH inhibitor	CYP2C9 inhib	CYP2C9 activ	CYP2C19 act	sEH act	CYP2C19 inhib
O=C(Cn1nc(Cc2cccnc2)c2ccccc2c1=O)NCc1ccc(F)cc1	.	83*	0.2	0.4	.	58*
Cc1cccc(C)c1N(CC(=O)N1CCN(C)CC1)S(C)(=O)=O	-11	-3	1	1.1	10	-11
COc1cccc(CC(=O)Nn2c(C)nc3ccccc3c2=O)c1	-19	87*	0.1	0.6	21	40
CCOC(=O)CC1=NC(=O)CS1	.	-8	1.1	1.1	.	-8
O=C(CC1COc2ccccc2O1)NCc1ccccc1 (stereo unspecified)	7	.	.	.	-2	.
O=C1CN(C(=O)CC2c3ccccc3-c3ccccc32)CC(=O)N1	14	10	0.9	0.8	-14	23
O=C(COC(=O)CCCNC(=O)c1ccc(Cl)cc1)NC1CC1	2	-12	1.1	1.2	-3	-15
O=C(COC(=O)c1ccc(O)cc1)Nc1ccc(N2CCCCC2)cc1	20	74*	0.3	0.4	-21	64*
CCc1nc2c(c(SC)nn2-c2ccccc2)c(N)c1C(=O)OC	-5	15	0.9	1	7	2
CCOC(=O)CC(=O)CSCC(=O)Nc1ccc(C)cc1	10	30	0.7	0.5	-15	54*
COc1ccccc1C(CC(=O)Nc1nccs1)c1ccco1 (stereo unspecified)	15	55*	0.5	0.4	-12	64*
O=c1[nH]c2ccc(S(=O)(=O)N3CCN(c4ccccc4F)CC3)cc2s1	.	3	1	0.6	.	38
CCOc1ccc(N(C(=O)Nc2ccccc2)C2=NCCC2)cc1	-1	36	0.6	1	3	1
COc1ccc2c(c1)[nH]c1c(=O)n(CCCn3ccnc3)cnc12	2	64*	0.4	0.6	-2	42
O=C(CSc1nnc(-c2ccc(O)cc2)n1Cc1ccco1)N1CCc2ccccc2C1	5	50*	0.5	0.4	-3	62*
Cc1cccc(C)c1NC(=O)CSc1nnc(CCCCCNC(=O)OC(C)(C)C)o1	-6	73*	0.3	0.5	6	50*
CCCn1nnnc1NC(=O)c1ccc(C)cc1Cl	-5	26	0.7	0.6	8	38
Cc1c(C(=O)N2CCN(c3ccccc3)CC2)sc2ncnc(N3CCC(C)CC3)c12	0	49	0.5	0.4	3	61*
Cc1ccccc1C(=O)NNC(=S)NC(=O)COc1ccccc1	-11	89*	0.1	0.4	12	55*
CC1CN(C(NC(=O)C(C)(C)C)C(Cl)(Cl)Cl)CC(C)O1 (stereo unspecified)	7	4	1	1	-4	1
Cc1cc2ccccc2n2c(SCC(=O)NCc3cccs3)nnc12	26	-52	1.5	0.4	-25	64*
O=C1C2C3C=CC([C@@H]2C(=O)N1C1CC1)[C@H]1C(=O)N(C2CC2)C(=O)C31 (stereo partly specified)	19	-1	1	0.9	-16	8
Cc1cc(NC(=O)CSc2nnnn2Cc2ccccc2)no1	2	.	.	.	-1	.
CCOC(=O)CCNC(=O)Nc1ccc2nc(C)n(Cc3cccc(Cl)c3)c(=O)c2c1	21	81*	0.2	0.4	-22	62*
N#Cc1c(N)oc(-c2ccco2)c1-c1ccco1	-4	64*	0.4	0.8	5	22
SMILES	sEH inhibitor	CYP2C9 inhib	CYP2C9 activ	CYP2C19 act	sEH act	CYP2C19 inhib
COc1ccc(CC(=O)Nc2nc3ccc(F)cc3s2)cc1S(=O)(=O)N1CCOCC1	-1	75*	0.3	0.2	4	75*
COC(=O)c1ccc(NC(=O)CSCc2ccccc2)cc1	1	38	0.6	0.7	-7	26
COc1ccc(OC)c(N=c2oc3c(OC)cccc3cc2C(=O)NCc2ccco2)c1	.	50*	0.5	0.6	.	45
O=C1CC(NCCC2=CCCCC2)C(=O)N1c1cccc(Cl)c1Cl (stereo unspecified)	14	38	0.6	0.8	-12	20
Cc1ccc(C(=O)N(c2ccccn2)C(C)c2ccco2)cc1 (stereo unspecified)	-10	29	0.7	0.2	9	80*
O=C1CCC(=O)N1CCC(c1ccc(F)cc1)c1ccco1 (stereo unspecified)	2	-46	1.5	1	1	3
CCOC(=O)c1cccc(NC(=O)CSc2nnc(COc3ccccc3C)o2)c1	0	0	1	0.8	2	23
N#CC1=C(N)OC2=C(CN(Cc3ccccc3)C/C2=C\c2cccnc2)C1c1cccnc1 (stereo unspecified)	-5	41	0.6	1	8	3
C=CCn1c(COc2ccccc2)nnc1SC(C)C(=O)N/N=C/c1cc(Cl)ccc1O (stereo unspecified)	2	50*	0.5	0.6	-1	35
O=C(Cn1c(C2CC2)nc2ccccc2c1=O)Nc1ccc(Br)cc1	8	51*	0.5	0.4	-7	56*
COc1cc(-c2nc(Cc3ccccc3Cl)no2)cc(OC)c1OC	-3	14	0.9	0.7	4	26
CCOC(=O)C1=C(c2cccc(Oc3ccccc3)c2)NC(=S)NC1C (stereo unspecified)	-4	99*	0	0	3	100*
COC(=O)/C=C1/N/C(=N\c2nc(C)cc(C)n2)N(c2ccc(C)c(C)c2)C1=O	-8	28	0.7	1	7	0
CC(C)NC(=O)Cn1nnc(-c2ccc(Cl)cc2)n1	.	3	1	0.8	.	25
CCOC(=O)N1CCN(c2nnnn2-c2ccccc2)CC1	-6	49	0.5	0.1	8	91*
CCCCn1c(CCC(=O)O)nc2c1c(=O)[nH]c(=O)n2CCC	-1	-5	1.1	1	4	-3
O=C(OC(C(=O)NC1CCCC1)c1ccncc1)C1=Cc2ccccc2OC1 (stereo unspecified)	14	74*	0.3	0.1	-14	89*
Cc1c(C(=O)COC(C)(C)C)[nH]c2ccccc12	-4	-8	1.1	0.5	1	55*
COc1ccccc1N1CC(C(=O)OCC(=O)c2ccc(F)cc2)CC1=O (stereo unspecified)	5	-64	1.6	0.7	-4	26
COc1ccc(CC(=O)OCC(=O)NC(=O)NC(C)C)cc1	7	4	1	1	-6	-3
COCCNC(=O)c1onc(CSc2ccc(F)c(F)c2)c1C(=O)O	4	20	0.8	0.8	-3	20
O=S(=O)(Nc1nc(-c2sccc2Cl)cs1)c1cc(Cl)ccc1Cl	5	99*	0	0.1	-4	90*
CCCCc1cc(=O)oc2cc(C)cc(OCC(=O)O)c12	.	8	0.9	1.2	.	-24
Cc1cc(C)cc(Oc2cc(NC(=O)c3cn(C)nc3C)cc([N+](=O)[O-])c2)c1	20	48	0.5	0.8	-19	24
